Active and inactive are the calls of the source.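 Rule for the calls, unless noted: active = visually confirmed hit in the image check and inhibition above 20%; inconclusive = visually confirmed hit but inhibition not above 20%; inactive = no visual hit in the image check.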
Experiments:
[1] = inhibitors of TNFa-induced NFkB p65 translocation, primary screen, imaging, HUVEC, MLSMR starter and 10KST1 sets (AID 438;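 active = inhibition above 20% together with a positive visual image hit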;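 note: compound added about 3h40 before a 20 min TNFalpha stimulation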;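 for inhibition: signal is the nuclear over cytoplasmic p65 intensity ratio per well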); conditions: HUVEC TNFa-induced p65 nuclear translocation; cell count: measured here: nuclei count (cytotoxicity indicator), at 2.08 µM; inhibition: at 2 µM, stronger effect = higher value, 0% TNFa-plus-vehicle, 100% no-TNFa wells
[2] = inhibitors of mutant huntingtin aggregation, primary screen, imaging, exon1htt(103Q)mCFP cells, high-content imaging (AID 483;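 active = visual image review flags a hit and inhibition of aggregation exceeds 20%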;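 note: compound exposure lasted 3 days before fixation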;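 for nuclei count: percent of the per-plate median nuclei count of sample wells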); conditions: exon1htt(103Q)mCFP cell line, aggregate imaging, at 2 µM; inhibition of aggregation: stronger effect = higher value; nuclei count: measured here: cell count, toxicity
[3] = inhibitors of E-selectin induction by TNFa, primary screen, imaging, HUVEC, immunofluorescence, MLSMR starter and 10KST1 sets (AID 487); conditions: HUVEC TNFalpha-induced E-selectin immunofluorescence imaging, at 2 µM; inhibition: stronger effect = higher value; nuclei count: measured here: cell number, toxicity;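 for inhibition: signal is fraction of cell area covered by stained E-selectin grains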;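 for nuclei count: 100% = median nuclei count of all wells on the same plate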
[4] = biological target: Voltage-gated potassium channel subunit beta-2 (Rattus norvegicus) (UniProt P62483); test: KvBeta enzyme negative modulators, primary screen, biochemical, NADPH fluorescence (AID 622;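 active = fluorescence slope higher than the sample average by over 3 SD, cut at about -0.22 in these data, passing the limit was not always enough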;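 note: slope of raw intensity against log time taken from 70 to 1610 s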); conditions: recombinant KvBeta, 4-cyanobenzaldehyde reduction, at 10 µM, stronger effect = higher value
Chain of Voltage-gated potassium channel subunit beta-2 (Rattus norvegicus) (P62483 whole entry, looked up): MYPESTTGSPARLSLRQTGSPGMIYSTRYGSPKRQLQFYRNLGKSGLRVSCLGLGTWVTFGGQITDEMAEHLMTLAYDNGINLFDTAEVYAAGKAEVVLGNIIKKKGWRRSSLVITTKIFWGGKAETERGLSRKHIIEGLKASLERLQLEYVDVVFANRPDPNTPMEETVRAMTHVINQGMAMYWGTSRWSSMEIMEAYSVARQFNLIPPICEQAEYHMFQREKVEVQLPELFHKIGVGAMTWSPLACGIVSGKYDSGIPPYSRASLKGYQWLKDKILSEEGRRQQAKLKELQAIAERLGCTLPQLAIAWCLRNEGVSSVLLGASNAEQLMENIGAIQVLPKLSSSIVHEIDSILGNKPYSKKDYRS

[5] = biological target: Voltage-gated potassium channel subunit beta-2 (Rattus norvegicus) (UniProt P62483); test: KvBeta positive modulators, primary screen, biochemical, NADPH fluorescence (AID 623;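 active = NADPH fluorescence slope more negative than the mean of all samples by about 3 SD, 99.7% confidence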;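 note: fluorescence intensity change per second fitted from 20 to 320 s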); conditions: Recombinant KvBeta, NADPH fluorescence decrease slope, 10 min; at 10 µM; stronger effect = lower value
[6] = biological target: Alpha-2C adrenergic receptor (Homo sapiens) (UniProt P18825); test: modulators of alpha2C/GIRK thallium flux, primary screen, cell-based, HEK293 alpha2C/GIRK1/2 (AID 624;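 active = fluorescence slope after compound addition differing from the mean of all screened samples at 99.7% confidence, in either direction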;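 note: slope of fluorescence ratio to pre-addition baseline per second over 15 to 24 s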); conditions: thallium flux BTC fluorescence, at 10 µM, actives lie on both sides
Chain of Alpha-2C adrenergic receptor (Homo sapiens) (P18825 whole entry, looked up): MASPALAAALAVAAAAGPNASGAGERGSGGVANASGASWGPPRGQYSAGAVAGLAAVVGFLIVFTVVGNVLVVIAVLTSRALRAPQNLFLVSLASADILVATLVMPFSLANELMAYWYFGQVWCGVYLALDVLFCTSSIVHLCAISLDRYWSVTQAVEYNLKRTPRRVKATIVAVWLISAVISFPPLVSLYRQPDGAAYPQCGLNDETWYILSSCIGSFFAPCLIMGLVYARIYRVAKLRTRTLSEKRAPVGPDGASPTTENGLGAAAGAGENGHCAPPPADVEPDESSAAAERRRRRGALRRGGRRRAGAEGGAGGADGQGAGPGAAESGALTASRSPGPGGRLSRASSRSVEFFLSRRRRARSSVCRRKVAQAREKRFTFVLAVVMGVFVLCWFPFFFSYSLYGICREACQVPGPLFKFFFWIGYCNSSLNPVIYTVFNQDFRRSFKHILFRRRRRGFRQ

[7] = inhibitors of Sendai virus-induced IRF3 signaling, primary screen, TLR/RLR signaling modifier project, cell-based, Sendai virus stimulus, luciferase, 10K MLSCN set (AID 602276;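 active = inhibition at or above 50% at 10 µM; inactive = inhibition below 50%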;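 note: firefly luciferase from ISG56 promoter only with Renilla not read in this screen; 0% = Sendai virus plus DMSO and 100% = medium plus DMSO without virus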); conditions: HEK293 RL24 IRF3 luciferase reporter, at 10 µM, stronger effect = higher value
[8] = inhibitors of poly I:C-induced TLR3 signaling, primary screen, cell-based, poly I:C stimulus, luciferase, 10K MLSCN set (AID 602277;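 active = inhibition of the reporter signal at or above 50%; inactive = inhibition below 50%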); conditions: HEK293-TLR3 RL24 IRF3 luciferase reporter, at 10 µM, stronger effect = higher value

SMILES: CC(C)Cn1c(N)c(C(=O)NCCN2CCOCC2)c2nc3ccccc3nc21
- cell count [1]: 440
- inhibition [1]: -2.8% (inactive)
- inhibition of aggregation [2]: -15.6% (inactive)
- nuclei count [2]: 101%
- inhibition [3]: -37.1% (inactive)
- nuclei count [3]: 81.3%
- fluorescence slope [4]: -0.0147 (inactive)
- NADPH fluorescence slope [5]: -9e-06 (inactive)
- slope [6]: 0.00559 (inactive)
- inhibition [7]: 19.1% (inactive)
- inhibition [8]: 19.8% (inactive)

SMILES: O=C(O)Cn1nc2ccccc2n1
- cell count [1]: 396
- inhibition [1]: 5% (inactive)
- inhibition of aggregation [2]: 10.5% (inactive)
- nuclei count [2]: 100%
- inhibition [3]: -55.1% (inactive)
- nuclei count [3]: 98.8%
- fluorescence slope [4]: -0.4 (inactive)
- NADPH fluorescence slope [5]: 1.5e-05 (inactive)
- slope [6]: 0.00551 (inactive)
- inhibition [7]: 14.6% (inactive)
- inhibition [8]: 11.8% (inactive)

SMILES: CC1=C(C(N)=O)C(c2ccncc2)n2nc(-c3ccccc3Cl)nc2N1 (centres undefined)
- cell count [1]: 617
- inhibition [1]: 0% (inactive)
- inhibition of aggregation [2]: 5.7% (inactive)
- nuclei count [2]: 92.1%
- inhibition [3]: -1.2% (inactive)
- nuclei count [3]: 109%
- fluorescence slope [4]: -0.528 (inactive)
- NADPH fluorescence slope [5]: -2.9e-05 (inactive)
- slope [6]: 0.00735 (inactive)
- inhibition [7]: 3.63% (inactive)
- inhibition [8]: 21.9% (inactive)

SMILES: O=C(C1CCC(CNc2c(N3CCCCC3)c(=O)c2=O)CC1)N1CCc2ccccc2C1 (centres undefined)
- cell count [1]: 557
- inhibition [1]: 8.9% (inactive)
- inhibition of aggregation [2]: -6.5% (inactive)
- nuclei count [2]: 95.1%
- inhibition [3]: 44% (inactive)
- nuclei count [3]: 97.9%
- fluorescence slope [4]: -0.51 (inactive)
- NADPH fluorescence slope [5]: -1.9e-05 (inactive)
- slope [6]: 0.00576 (inactive)
- inhibition [7]: 8.75% (inactive)
- inhibition [8]: 33.5% (inactive)

SMILES: O=C(Oc1ccccc1)c1cccc(COC(=O)c2cnccn2)c1
- cell count [1]: 385
- inhibition [1]: -1.6% (inactive)
- inhibition of aggregation [2]: 7.9% (inactive)
- nuclei count [2]: 103%
- inhibition [3]: 20.7% (inactive)
- nuclei count [3]: 105%
- fluorescence slope [4]: -0.425 (inactive)
- NADPH fluorescence slope [5]: -5.1e-05 (inactive)
- slope [6]: 0.00507 (inactive)
- inhibition [7]: 5.8% (inactive)
- inhibition [8]: 3.65% (inactive)

SMILES: CCn1cc(C(=O)NC2CCc3ccccc32)c(=O)c2ccc(C)nc21 (centres undefined)
- cell count [1]: 727
- inhibition [1]: -2.2% (inactive)
- inhibition of aggregation [2]: -0.4% (inactive)
- nuclei count [2]: 100%
- inhibition [3]: -37% (inactive)
- nuclei count [3]: 110%
- fluorescence slope [4]: -0.559 (inactive)
- NADPH fluorescence slope [5]: 2.4e-05 (inactive)
- slope [6]: 0.00594 (inactive)
- inhibition [7]: 7.46% (inactive)
- inhibition [8]: 13.4% (inactive)

SMILES: CSC1=C(C#N)C(c2ccc(Cl)cc2)C2=C(CC(C)(C)CC2=O)N1 (centres undefined)
- cell count [1]: 391
- inhibition [1]: -3.3% (inactive)
- inhibition of aggregation [2]: 29.1% (inactive)
- nuclei count [2]: 81.5%
- inhibition [3]: -5.3% (inactive)
- nuclei count [3]: 108%
- fluorescence slope [4]: -0.416 (inactive)
- NADPH fluorescence slope [5]: 5.8e-06 (inactive)
- slope [6]: 0.00657 (inactive)
- inhibition [7]: 1.71% (inactive)
- inhibition [8]: 24.5% (inactive)

SMILES: O=C(O)C1CC(=O)N(CCOc2ccccc2)C1 (centres undefined)
- cell count [1]: 407
- inhibition [1]: 4.7% (inactive)
- inhibition of aggregation [2]: 10.8% (inactive)
- nuclei count [2]: 86.7%
- inhibition [3]: -59.8% (inactive)
- nuclei count [3]: 101%
- fluorescence slope [4]: -0.41 (inactive)
- NADPH fluorescence slope [5]: 4.3e-05 (inactive)
- slope [6]: 0.00593 (inactive)
- inhibition [7]: 0.323% (inactive)
- inhibition [8]: 15.8% (inactive)

SMILES: Cc1c(C)n(C)c2ccc(C(=O)NCc3cccs3)cc12
- cell count [1]: 461
- inhibition [1]: -9.2% (inactive)
- inhibition of aggregation [2]: 19.4% (inactive)
- nuclei count [2]: 83.8%
- inhibition [3]: 11.8% (inactive)
- nuclei count [3]: 93.5%
- fluorescence slope [4]: -0.505 (inactive)
- NADPH fluorescence slope [5]: -3e-05 (inactive)
- slope [6]: 0.00486 (inactive)
- inhibition [7]: -5.31% (inactive)
- inhibition [8]: -32.8% (inactive)

SMILES: O=C(O)[C@@H]1CCCN1c1ncnc2sc3c(c12)CCC3
- cell count [1]: 434
- inhibition [1]: -5.7% (inactive)
- inhibition of aggregation [2]: 0.1% (inactive)
- nuclei count [2]: 128%
- inhibition [3]: -149% (inactive)
- nuclei count [3]: 247%
- fluorescence slope [4]: -0.412 (inactive)
- NADPH fluorescence slope [5]: -2.3e-05 (inactive)
- slope [6]: 0.00577 (inactive)
- inhibition [7]: 17.9% (inactive)
- inhibition [8]: 13.8% (inactive)

SMILES: N#Cc1ccc(CSc2nnc(-c3cccs3)n2-c2ccccc2)cc1
- cell count [1]: 369
- inhibition [1]: -6% (inactive)
- inhibition of aggregation [2]: -12.4% (inactive)
- nuclei count [2]: 99.1%
- inhibition [3]: -50% (inactive)
- nuclei count [3]: 120%
- fluorescence slope [4]: -0.5 (inactive)
- NADPH fluorescence slope [5]: 9.2e-06 (inactive)
- slope [6]: 0.00461 (inactive)
- inhibition [7]: -0.725% (inactive)
- inhibition [8]: 2.95% (inactive)

SMILES: CCS(=O)(=O)NCCc1cc2c(OC)ccc(OC)c2[nH]c1=O
- cell count [1]: 349
- inhibition [1]: -15.2% (inactive)
- inhibition of aggregation [2]: 12.1% (inactive)
- nuclei count [2]: 83.7%
- inhibition [3]: 38.9% (inactive)
- nuclei count [3]: 95.1%
- fluorescence slope [4]: -0.488 (inactive)
- NADPH fluorescence slope [5]: -3.1e-05 (inactive)
- slope [6]: 0.00489 (inactive)
- inhibition [7]: 16.6% (inactive)
- inhibition [8]: 26.4% (inactive)

SMILES: CCOc1ccccc1NC(=O)CSc1nnc(Cc2cccn2C)n1-c1ccc(F)cc1
- cell count [1]: 529
- inhibition [1]: -2.9% (inactive)
- inhibition of aggregation [2]: -9.7% (inactive)
- nuclei count [2]: 93.1%
- inhibition [3]: -55.6% (inactive)
- nuclei count [3]: 109%
- fluorescence slope [4]: -0.577 (inactive)
- NADPH fluorescence slope [5]: -3.6e-05 (inactive)
- slope [6]: 0.00579 (inactive)
- inhibition [7]: 12.1% (inactive)
- inhibition [8]: 31.3% (inactive)

SMILES: Cn1c(=O)c(=O)n(C)c2cc(S(=O)(=O)N3CCCCC3)ccc21
- cell count [1]: 289
- inhibition [1]: 0.7% (inactive)
- inhibition of aggregation [2]: 22.5% (inactive)
- nuclei count [2]: 83.6%
- inhibition [3]: -3.4% (inactive)
- nuclei count [3]: 87.6%
- fluorescence slope [4]: -0.426 (inactive)
- NADPH fluorescence slope [5]: -7.3e-05 (inactive)
- slope [6]: 0.00642 (inactive)
- inhibition [7]: 14.8% (inactive)
- inhibition [8]: 14.6% (inactive)
